Most compounds without a hit are left out; they make up all but 21% or so of the library.
Gal4-VP16 FLuc = inhibits Gal4-VP16 luciferase reporter, ROR gamma counter-screen; 310,000 compounds, 3.5% hits; Potency, µM (doses to about 53.6 µM), hits mostly inhibitors; Drosophila S2 Gal4-VP16 UAS-luciferase, luminescence, 20 h; AID 2546;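 further: Gal4-VP16 expression switched on by copper sulfate through the metallothionein promoter; nearly all actives have a fitted effect of over 50% in size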
DT40 TDP1 no CPT = qHTS for Inhibitors of human tyrosyl-DNA phosphodiesterase 1 (TDP1): qHTS in cells in absence of CPT; DT40 Tdp1-/- hTDP1 cells, no CPT, ATP luminescence, 48 h; AID 686978, 2013; Potency, µM (series often up to 46.2 µM), usual class: inhibitors; 420,000 compounds, 15% hits; further: nearly all actives have a fitted effect of over 55% in size
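Compound effects on proliferation are scored in DT40 Tdp1-/-;hTDP1 cells in the absence of CPT. ATP levels (CellTiter-Glo luminescence) are recorded after a ≥48 hr, 37 °C incubation.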
ELG1 DNA repair = ELG1-dependent DNA repair inhibition; HEK293T ELG1-luciferase reporter, luminescence, 16 h; DNA damage induced by 5-fluorouridine; AID 504467; 330,000 compounds, 2.3% hits; Potency, µM (highest dose often 46.1 µM), most hits filed as inhibitors; further: nearly all actives have a fitted effect of over 55% in size
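Luminescence from the luciferase reporter, measured 30 min after ONE-Glo reagent at room temperature, was the read-out. Beforehand, 2,000 cells per well were exposed for 16 hr at 37 °C to 5-fluorouridine together with compound or vehicle.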
TDP1 cell CPT = growth inhibition of DT40 Tdp1-/-;hTDP1 cells with camptothecin (screen for TDP1 inhibitors); chicken DT40 Tdp1-/-;hTDP1 cells + 20 nM CPT, ATP luminescence, 48 h; Potency, µM (highest dose often 46.2 µM), actives largely listed as inhibitors; 420,000 compounds, 12% hits; AID 686979; further: nearly all actives have a fitted effect of over 55% in size
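Chicken DT40 Tdp1-/- cells complemented with human TDP1, 400 cells/well, exposed to compounds plus 20 nM camptothecin for at least 48 h at 37 C; viability read as ATP content by CellTiter-Glo luminescence.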
IL-1B inflam inh = inflammasome signaling inhibition, IL-1 beta readout; 360,000 compounds, 4.7% hits; THP-1 LPS/ATP IL-1B secretion, AlphaLISA, 16 h; active compounds read low; activity change, % at 57.5 µM; in the data active means activity change below about -50%; inconclusive means mostly about -30% to -49%
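Secreted IL-1B measured by AlphaLISA bead assay after 16 h compound exposure of THP-1 cells; compounds (final up to 57.5 uM) added 1 h before LPS (250 ng/mL) and ATP (1.25 mM) stimulation; lower signal means less secretion.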
RORg inh = inhibitors of mouse ROR gamma transcriptional activity | Potency, µM (highest dose often 53.6 µM), usual class: inhibitors | AID 2551 | 310,000 compounds, 5.4% hits | Drosophila S2 Gal4-RORgamma UAS-luciferase reporter, 20 h | P51450; further: nearly all actives have a fitted effect of over 60% in size
Target sequence (P51450 whole entry, looked up, the tested form may be a part): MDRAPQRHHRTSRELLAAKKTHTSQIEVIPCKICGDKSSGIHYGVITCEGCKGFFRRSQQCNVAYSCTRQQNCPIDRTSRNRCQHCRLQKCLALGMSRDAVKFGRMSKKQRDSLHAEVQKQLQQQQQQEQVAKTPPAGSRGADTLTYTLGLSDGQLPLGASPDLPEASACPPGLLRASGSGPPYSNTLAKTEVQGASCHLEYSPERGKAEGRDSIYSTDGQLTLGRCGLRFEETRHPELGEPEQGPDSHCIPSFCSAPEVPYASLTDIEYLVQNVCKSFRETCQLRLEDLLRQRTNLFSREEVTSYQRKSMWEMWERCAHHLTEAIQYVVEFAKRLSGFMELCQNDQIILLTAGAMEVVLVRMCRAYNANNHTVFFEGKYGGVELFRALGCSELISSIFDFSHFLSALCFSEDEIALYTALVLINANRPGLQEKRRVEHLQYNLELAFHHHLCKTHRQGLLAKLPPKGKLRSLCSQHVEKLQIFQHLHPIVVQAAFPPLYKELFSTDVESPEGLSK
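Luciferase reporter read in Schneider cells carrying Gal4-RORγ (mouse) and UAS-Photinus luciferase; cells given compound 1 h before 700 uM copper sulfate induction, then incubated 20 h at ambient temperature.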
Hits are given with their value; 0 = inactive; ? = inconclusive; - = no result given; [ ] = remark or other dose. Unless noted, the call rests on the fitted dose curve; in most records, active means well fitted curve in the direction sought with a large enough effect; inconclusive means small, poorly fitted or top-dose-only effect, or another doubt; inactive means no such curve, though single readings can be large; an effect the other way counts as inactive or inconclusive.

SMILES	Gal4-VP16 FLuc	DT40 TDP1 no CPT	ELG1 DNA repair	TDP1 cell CPT	IL-1B inflam inh	RORg inh
CCOC(=O)CSc1nc2ccccc2n1CC(=O)N1CCN(c2ccccc2)CC1	0	0	0	0	0	0
Cc1cnn(CCC(=O)NNC(=S)NCC(C)C)c1	3.2µM	26µM	0	?	0	0.56µM
CCc1cccc(NC(=O)C2CCN(S(=O)(=O)c3ccc4c(c3)CC(C)N4C(C)=O)CC2)c1 (stereo not given)	?	21µM	?	16µM	0	?
COc1ccccc1-c1c(C)nn2c(NCCN3CCCC3)cc(C)nc12	7.1µM	0	0	0	?	6.3µM
CCOC(=O)c1cccc(NS(=O)(=O)c2ccc(-c3coc(C)n3)cc2)c1	-	?	-	0	-	-
Cc1ccc(-c2c(C(=O)N/N=C/c3cccs3)nnn2-c2nonc2N)cc1	5.6µM	0	0	0	0	7.1µM
O=C(/C=C/c1ccc(Br)cc1)NC(=O)c1ccccc1O	0	?	?	0	-95	?
Cc1ccc(NC2=C(N3CCOCC3)C(=O)c3ccccc3C2=O)cc1	0[0.365 µM]	26µM	?	21µM	-100	?
Cc1ccc2nc(SCC(=O)NC(=O)NCc3ccco3)[nH]c2c1	18µM	0	0	0	0	0
C#CCN(C[C@H]1[C@H](OC(=O)Nc2c(C)noc2C)[C@H](OC(=O)Nc2c(C)noc2C)C[C@H]2C(=O)N(c3ccccc3)C(=O)[C@@H]12)S(=O)(=O)c1ccc(C)cc1	-	0	-	0	0	-
O=C(c1cc(-c2ccccc2)nn1-c1ccccc1)N1CCN(S(=O)(=O)c2ccc(F)cc2)CC1	-	?	?	?	0	-
COC(=O)C1CC2(C(=O)OC)CC(C(=O)OC)(CC(C(=O)OC)C2=O)C1=O (stereo not given)	-	0	-	0	0	-
Cc1cc2c(NC(=O)Nc3ccc(C(F)(F)F)cc3)cccc2nn1	0	?	0	?	-55	0
COc1ccc(OCCC(=O)OCC(=O)NCc2ccco2)cc1	0	?	0	20.6µM	0	0
CN(CC(=O)Nc1cccc(F)c1)C(=O)c1ccccc1CCc1ccccc1	-	21µM	?	15µM	0	-
C=CC(C1=CC(=O)C(OC)=C(OC)C1=O)c1ccccc1 (stereo not given)	7.08µM	0.731µM	-	0.82µM	-	14.1µM
c1nc(NC2CCCCCC2)c2[nH]cnc2n1	0	23µM	?	10µM	0	?
Cc1cccc(OCC(=O)Nc2ccc(N3CCN(C(=O)c4ccco4)CC3)cc2)c1	0	21µM	?	18µM	-54	0
CC1CCN(C(=O)CNC(=O)CNC(=O)Cc2ccccc2)CC1	0	0	0	0	0	0
O=C(NCc1ccccc1)c1cc(-c2ccco2)on1	0	?	?	0	0	?
COc1ccc(N2CCN(c3ncnc4c3cnn4-c3ccc(C)c(Cl)c3)CC2)cc1	-	0	-	0	-	-
COc1ccc(/C=N/N=C2/CC(C)(C)Cc3n[nH]c(=O)cc32)cc1	0	0	0	?	0	0
CCOC(=O)c1cc2occc2n1CC(=O)N1CCCc2ccccc21	0	?	0	?	0	0[10 µM]
O=c1c(Cl)c(Nc2cccc(Cl)c2)cnn1-c1nc2ccccc2s1	0	?	?	0	0	?
Cc1cccc(Cn2c(=O)n(CC3CCC(C(=O)NC(C)C)CC3)c(=O)c3sccc32)c1 (stereo not given)	-	0	-	0	-	-
SMILES	Gal4-VP16 FLuc	DT40 TDP1 no CPT	ELG1 DNA repair	TDP1 cell CPT	IL-1B inflam inh	RORg inh
Nc1nc2c(ncn2CCC(CO)CO)c(=O)[nH]1	0	1.7µM	-	0.67µM	-	0
O=C1CC(c2ccc(Cl)cc2)Sc2nc(-c3ccc(F)cc3)nn21 (stereo not given)	-	0	-	0	-	-
Cc1ccc(NC(=S)N(CCCN2CCN(C)CC2)Cc2cccs2)cc1	0	0	0	0	0	0
O=C(CNc1cccc(S(=O)(=O)N2CCCC2)c1)Nc1cccc(F)c1	-	?	0	0	0	-
CN(Cc1cccnc1)C(=O)c1ccc(Cl)c(NS(=O)(=O)c2ccc(F)cc2)c1	-	0	0	0	0	-
Cc1cccc(CN2CCN([C@@H]3CS(=O)(=O)N[C@H]3COCc3ccccc3)CC2)c1	-	?	-	?	0	-
CCOc1ccccc1NC(=O)c1cc(S(=O)(=O)NCc2ccco2)ccc1F	0	0	?	15µM	0	0
Cn1cc(S(=O)(=O)N2CCCC2)cc1C(=O)O	-	0	0	0	0	-
Cc1ccc2nc(-c3ccc(C#N)cc3)c(Cc3ccccc3C(F)(F)F)n2c1	-	?	-	23.1µM	0	-
COc1ccc(-c2cc(NC(C)=O)c3ncc(-c4ccc(OC)c(OC)c4)n3c2)c(OC)c1	-	21µM	-	23µM	-59	-
NS(=O)(=O)c1ccc(NC(=S)NCc2ccc3c(c2)OCO3)cc1	0	?	0	0	0	0
CCCCN(C)S(=O)(=O)c1ccc(C(=O)N(CCN(C)C)c2nc3ccc(C)cc3s2)cc1	0	0	?	0	0	0
COc1ccccc1CN1CCCCCC1	0	18µM	0	?	0	0
O=C(NC(C(=O)O)c1ccccc1)c1ccccc1 (stereo not given)	0	0	0	0	0	0
CCOc1ccccc1NC(=O)c1cn(C2CCCC2)c(=O)c2c1c1ccccc1n2C	-	9.2µM	-	13µM	-	-
CCCCCCCCCCCC[n+]1ccc(/C=C/c2c[nH]c3ccccc23)c2ccccc21	-	2.2µM	-	2.5µM	-	-
COc1ccc(CCNc2nc(SCc3ccccc3Cl)nc3ccccc23)cc1OC	-	4.6µM	-	8.2µM	-	-
CC1CCCC(NC(=O)CSc2ncccn2)C1C (stereo not given)	-	0	?	0	0	-
CCc1ccc(CNC(=O)c2ccc(Cn3c(=O)c4cccn4c4cccnc43)cc2)cc1	-	0.46µM	-	?	-	-
CCCCCCCCCCCCCCCC(=O)N[C@@H](COP(=O)(O)O)C(=O)O	0	0[4.12 µM]	-	0[4.12 µM]	-	0
CCOc1ccc(-n2c(SCC)nc3c(c2=O)SCC3)cc1	0	?	0	0	0	0
COc1ccc(-c2ccc(=O)[nH]n2)cc1	0	0	0	0	0	0
CC(=O)Nc1cc(C(F)(F)F)ccc1Oc1cccc(Br)c1	13µM	13µM	0	23µM	?	?
Cc1ccc2cc(CN(CC3CCCO3)C(=O)c3cccs3)c(=O)[nH]c2c1 (stereo not given)	0	?	0	0	0	0
Cc1cc(-c2nnc(SCC(=O)Nc3cccc(Cl)c3)n2N)n[nH]1	?	0	0	0	0	0
O=C1CC[C@@H](C(=O)NCC2Cc3cc(Cl)cc(-c4ccc5[nH]ccc5c4)c3O2)N1 (stereo not given in full)	-	0	-	0[9.04 µM]	-	-
O=C(CCC(=O)NNC(=O)Nc1cccc(Cl)c1)NCc1ccccc1	0	0	0	0	0	0

From PubChem BioAssay
